Hits are enriched below; roughly 4.1% of the tested compounds scored in any of these assays.
BoNT-A LC inh2 = inhibitors of Botulinum neurotoxin A light chain protease. multiplex microsphere protease substrate cleavage, flow cytometry. inhibition, % at 10 µM. hit rate 0.17% among 360,000. AID 588499; further: plate controls were buffer without enzyme for full effect and enzyme alone for no effect
Bead autofluor = counter-screen for toxin protease inhibitors: compound fluorescence. fluorescence intensity (concentration not given with the values). AID 624483. compound autofluorescence counterscreen, microsphere flow cytometry; stronger effect = higher value. hit rate 3.1% among 360,000; in the data active means fluorescence intensity above about 16000; inconclusive means no clear call, values can overlap the other calls
BoNT-F LC inh = inhibitors of Botulinum neurotoxin F light chain protease; Multiplex microsphere protease cleavage assay, flow cytometry; inhibition, % at 10 µM; hit rate 0.22% among 360,000; in the data active means inhibition above about 35%, passing the limit was not always enough; inconclusive means no clear call, values can overlap the other calls; further: plate controls were buffer without enzyme for full effect and enzyme alone for no effect
Anthrax LF prot = blocks Bacillus anthracis lethal factor protease; multiplex microsphere protease cleavage assay, LF; P15917; hit rate 0.12% among 360,000; inhibition, % at 10 µM; further: plate controls were buffer without enzyme for full effect and enzyme alone for no effect
MazF activator = MazEF (E. coli) toxin RNase activation; FAM/BHQ RNA-DNA oligo cleavage fluorescence, 5 h; AID 504720; hit rate 0.32% among 350,000; activation, % at 20 µM; in the data active means activation above about 50%
Target sequence (P0AE70 whole entry, looked up): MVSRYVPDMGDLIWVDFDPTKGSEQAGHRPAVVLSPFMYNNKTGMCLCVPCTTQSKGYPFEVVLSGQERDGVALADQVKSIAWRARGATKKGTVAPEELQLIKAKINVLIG
DUSP3 inh = DUSP3 (human) phosphatase inhibition. P51452. recombinant VHR phosphatase, pNPP absorbance. inhibition, % at 13.3 µM. hit rate 0.52% among 290,000; in the data active means inhibition above about 50%
Target sequence (P51452 whole entry, looked up): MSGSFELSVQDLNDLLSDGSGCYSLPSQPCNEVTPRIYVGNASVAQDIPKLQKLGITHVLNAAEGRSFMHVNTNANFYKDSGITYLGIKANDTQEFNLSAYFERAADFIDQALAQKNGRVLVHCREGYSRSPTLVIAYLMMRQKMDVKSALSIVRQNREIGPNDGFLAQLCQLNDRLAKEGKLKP
* marks the source's active call; other numbers are inactive results; ? = inconclusive; nt = no result shown. Unless noted, no stated cut-off is given here; in the data, active means inhibition above about 30%; inconclusive means no clear call, values can overlap the other calls; inactive means below that.

SMILES | BoNT-A LC inh2 | Bead autofluor | BoNT-F LC inh | Anthrax LF prot | MazF activator | DUSP3 inh
Cc1ccc(S(=O)(=O)NC(=O)Nc2ccc(C)cc2C)cc1 | -1.6 | ? | 1.5 | -1.9 | 1.6 | 27.6
Cc1cc(NC(=O)c2noc3c2CCCC3)no1 | 2.1 | 21619* | 1.3 | 3.6 | 0.8 | 16.9
O=C(c1cc(-c2cccs2)on1)N1CCc2ccccc2C1 | 2.2 | 22720* | -0.1 | -1.7 | -5.0 | 22.0
CC#CCN1C(=O)N[C@@H](c2ccccc2)C(C(=O)OC)=C1C | -0.5 | 3798 | 5.8 | -3.6 | 8.3 | nt
N#Cc1c(-c2ccc(F)cc2)nc2n(c1=O)CCS2 | 2.1 | 22077* | 3.9 | -9.0 | -0.7 | 31.0
COc1ccc(C2CC(c3cccc(Cl)c3)=NN2c2ccc(S(N)(=O)=O)cc2)cc1 (stereo not drawn) | -0.1 | 4041 | -3.2 | 1.8 | -3.0 | nt
CC(=O)N(c1ccccc1)c1ccccc1[N+](=O)[O-] | -0.1 | 3732 | 1.4 | -3.5 | 6.0 | nt
CC(=O)n1cc(/C=C2/N=C(c3ccccc3)OC2=O)c2ccccc21 | 1.8 | 10609 | 7.7 | -0.3 | 148.7* | -4.8
CCOC(=O)c1sc(NC(=S)NC(=O)c2ccccc2)nc1C | -0.8 | 4291 | -5.4 | -3.4 | 7.6 | 28.4
CN(Cc1ccccc1F)C(=O)c1cccc(NC(=O)CC2SC(N3CCCCC3)=NC2=O)c1 (stereo not drawn) | ? | 5842 | ? | ? | -9.3 | nt
Cc1ccc(-n2c(SCc3ccc([N+](=O)[O-])cc3)nc3ccccc3c2=O)cc1 | 3.6 | 20811* | 2.0 | -6.4 | -12.1 | 11.7
CCCCSc1nsc(NC(C)=O)n1 | 2.0 | 22275* | 1.7 | 1.2 | 4.8 | 7.6
COc1ccc(CN2C(=O)C(CC(=O)NCCCN(C)C)CC(C(=O)N(C)C)=C2C)cc1 (stereo not drawn) | 0.1 | 2918 | -11.3 | -10.0 | 2.5 | nt
COC(=O)c1ccccc1NC(=O)Oc1ccc(F)cc1 | -1.2 | 16560* | -2.8 | -3.2 | -4.2 | 18.6
Cc1ccc(CN2CCN(Cc3cn[nH]c3C3CCCCC3)CC2CCO)cc1 (stereo not drawn) | -0.7 | 4954 | -3.3 | -7.0 | 1.6 | 52.2*
CCOC(=O)C1C(=O)C=C(/C=C/c2ccc(N(C)C)cc2)CC1c1ccccc1 (stereo not drawn) | 7.2 | 4380 | 3.0 | 6.2 | 106.0* | 9.0
CCc1ccc(S(=O)(=O)c2nnn3c2nc(N2CCOCC2)c2ccccc23)cc1 | 1.1 | 4247 | 3.0 | -1.4 | 12.4 | -2.2
NN1C(=O)/C(=C\c2ccco2)SC1=S | 0.7 | 5352 | -1.7 | -5.1 | -2.1 | -22.5
CCOC(=O)c1sc(NC(=O)CSc2nc(C)cc(C)c2C#N)c(C#N)c1C | 0.3 | 3979 | 15.9 | -4.0 | 17.8 | 6.4
Cc1nn(C)c(C)c1S(=O)(=O)N(CC(=O)NCCN1CCOCC1)c1ccc(C(C)C)cc1 | -0.7 | 5095 | -6.9 | -7.1 | 0.3 | 30.5
COc1ccc(-c2nnc(SCc3c(C)noc3C)n2N)cc1OC | 0.3 | 19531* | -0.8 | 0.5 | -0.5 | 4.9
C[C@H](NC(=O)Cn1cncn1)c1ccccc1 | -0.8 | 17083* | 0.3 | 0.7 | -0.6 | 4.1
CC(=O)Oc1ccc2cc(-c3nc4ccccc4n3C)c(=O)oc2c1 | 0.8 | 5799 | 6.8 | 0.5 | 1.0 | 18.9
Cc1cc(C)c(NC(=O)C2CCCO2)c(C)c1 (stereo not drawn) | 0.9 | 5591 | 7.8 | -3.4 | -0.2 | nt
CCn1c(=S)sc2c(=O)n(CC(=O)Nc3cccc(OC)c3)c(C)nc21 | 1.5 | 4989 | 6.2 | -0.8 | 3.5 | 16.6
SMILES | BoNT-A LC inh2 | Bead autofluor | BoNT-F LC inh | Anthrax LF prot | MazF activator | DUSP3 inh
O=C(O)Cn1nnnc1-c1ccc(F)cc1 | 3.2 | 21941* | 4.5 | -1.8 | 1.3 | -14.5
CCOC(=O)c1c(C)[nH]c(C(=O)COC(=O)c2ccccn2)c1C | 1.9 | 19471* | -0.8 | -2.1 | 5.5 | 24.6
O=C(CSc1nnc(-c2ccccc2)n1-c1ccccc1)N1c2ccccc2Sc2ccccc21 | 3.0 | 21718* | 4.9 | -4.1 | 0.9 | -7.9
COc1ccc(Cn2c(=O)[nH]c3cc(C(=O)NCc4ccc5c(c4)OCO5)ccc3c2=O)cc1 | -1.0 | 4465 | -1.5 | 0.9 | 182.1* | nt
CCCOC(=S)N/C(=N\S(=O)(=O)c1ccccc1)c1ccccc1 | -0.6 | 23253* | -0.5 | -3.2 | -0.4 | 12.0
CC(=O)Nc1ccc(S(=O)(=O)N2CCN(c3cc4c(cc3[N+](=O)[O-])n(C)c(=O)n4C)CC2)cc1 | 6.9 | 21248* | 6.6 | -7.6 | 8.4 | 17.7
O=S(=O)(c1ccccc1)N1CCN(c2ncccn2)CC1 | -0.4 | 22296* | 0.9 | -4.9 | -9.0 | 12.9
N#C/C(=C/C1=C(N2CCOCC2)C(=C/c2cccc([N+](=O)[O-])c2)/CC1)C(=O)Nc1ccccc1F | 4.3 | 4429 | -3.8 | 10.6 | 636.5* | nt
CSc1ccccc1OCc1cc(C(=O)N2CCN(Cc3nccn3C)CC2)no1 | 0.0 | 5880 | 11.6 | -2.1 | 3.7 | -3.0
Cc1c(NC(=O)C(C)Sc2ccc3ccccc3n2)c(=O)n(-c2ccccc2)n1C (stereo not drawn) | 0.3 | 2353 | 15.9 | 3.1 | -10.6 | 22.9
O=C(Cc1ccccc1)NN1CCCCC1 | -1.6 | 3096 | -23.6 | -0.4 | 8.4 | 35.9
O=C(O)C1C2C=CC(C2)C1C(=O)NC1CCN(Cc2ccccc2)CC1 (stereo not drawn) | ? | 20434* | 1.4 | 0.7 | -2.2 | 23.8
Cc1ccc(S(=O)(=O)NC(=O)C2(C)CCN2C(=O)c2cccc(F)c2)nc1 (stereo not drawn) | 0.1 | 3719 | -0.8 | 4.6 | nt | nt
CC(=O)c1cccc(NC(=O)C2Cc3c(-c4cccc(F)c4)ccnc3O2)c1 (stereo not drawn) | -0.2 | 3598 | 2.4 | -5.7 | nt | nt
O=C(CCc1ccccc1)Nc1cccc(S(=O)(=O)N2CCOCC2)c1 | -0.1 | 3596 | -1.3 | -2.2 | -2.0 | nt
COc1ccc(N(CC(=O)NCCC2=CCCCC2)S(C)(=O)=O)cc1OC | 3.4 | 22438* | 7.4 | 0.3 | -3.9 | 29.6
COC(=O)c1ccc(CN2CCCC(C(=O)Nc3cccc(-n4cccn4)c3)C2)cc1 (stereo not drawn) | -3.5 | 7699 | -3.0 | -1.7 | -10.4 | 52.5*
CC(C)(C)NC(=O)CSc1nc2ccc(NC(=O)CSc3nnnn3Cc3ccccc3)cc2s1 | 0.8 | 3772 | ? | -8.4 | -19.5 | -4.2
CN(C(=S)NC(=O)C1(C)CC1(Cl)Cl)c1ccccc1 (stereo not drawn) | -0.1 | 23191* | -3.6 | 0.7 | 13.6 | -12.5
Clc1ccc(N2CCN(c3ncnc4c3oc3ccccc34)CC2)cc1 | -0.5 | 4201 | -0.9 | -5.4 | 15.4 | 50.5*
O=C(Nc1ccc(CN2CCCCC2)cc1)c1ccc2c(c1)OCO2 | -0.2 | 20600* | -0.7 | 0.9 | 6.8 | 28.0
O=C1/C(=C/c2ccc(O)cc2)SC(=S)N1CC1CCCO1 (stereo not drawn) | 1.9 | 5148 | 4.6 | -7.3 | -368.4 | -6.7
O=C(c1ccco1)N(c1ccccn1)c1ccccn1 | ? | 22821* | -0.3 | -2.0 | -2.2 | 7.9
CCc1cc(C(=O)N2CCCC(C(=O)c3cccc(OC(C)C)c3)C2)n(C)n1 (stereo not drawn) | -1.0 | 4734 | -11.1 | -4.6 | -3.6 | -18.9
CCNC(=S)NNC(=O)c1cc(C)on1 | 5.4 | 21335* | 5.9 | 0.4 | -13.3 | 27.0

Bioassay records deposited in PubChem by several laboratories.
